49 compounds from PubChem BioAssay AID2685 (National Center for Advancing Translational Sciences (NCATS), 2010) can be followed below.

In all, about 320,000 compounds went through this assay and about 2,100 (0.66%) were called active. Not shown: some 53% with an inconclusive outcome. Calls come from the whole dose curve; as a rule, active = well fitted inhibition curve with a large enough effect in the signal ratio, with a control signal flat (not every such curve was filed as active); inconclusive = small, poorly fitted or top-dose-only effect, or effect the other way, or a change in a side signal; inactive = flat fitted curve, though single readings scatter; the % refers to the signal ratio. The full list was thinned out, with actives kept by preference.
Potency is the fitted concentration of half-maximal effect.

The assay can be described thus: qHTS Assay for Lipid Storage Modulators in Drosophila S3 Cells.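 For cell number change: cells counted by Cell Tracker Red CMTPX staining in the red channel.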 For lipid storage change, negative = inhibition: % is set by controls: 0 for no effect and ±100 for the full control effect. To be noted: BODIPY lipid droplet fluorescence, 18-24 h, cells fed with added oleic acid; cell number change: measured here: cell count max response; series mostly up to 46.1 µM; lipid storage change, negative = inhibition: at the top concentration. Put shortly: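 Laser-scanning cytometry quantifies lipid droplet accumulation (500–530 nm total intensity; droplet/cell object ratio) in oleic acid-fed (400 uM added) Drosophila S3 cells treated with a concentration series. 20 uM Triacsin C defined 100% inhibition.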
For orientation: Quantitative high-throughput screening tests each substance at several concentrations.
In the case of `O=C(CSc1cn[nH]n1)Nc1ccccc1F`, the cell number change is 16.5% and the lipid storage change, negative = inhibition was -23.4% [at 0.0737 µM] (inactive).

In the case of `COc1ccccc1NC(=O)CCCNC(=O)Cn1cnc2sc(C)c(C)c2c1=O`, the compound was called inactive and the cell number change is 9.46%.

Regarding `CC1CCN(Cc2nnnn2-c2ccc(Cl)cc2)CC1`, the Potency is 13 µM (active) and the cell number change is -6.07%.

For `COc1ccccc1CNC(=O)c1oc2ccc(S(=O)(=O)N3CCCC3)cc2c1C`, the “lipid storage change, negative = inhibition” value was -29.2% (inactive).

Regarding `Cc1cc(NC(=O)c2ccc([N+](=O)[O-])cc2)no1`, the Potency is 0.58 µM (active) and the cell number change is -11.8%.

On to `O=[N+]([O-])c1cccc(/C=N/NS(=O)(=O)c2ccccc2)c1`, for which the “lipid storage change, negative = inhibition” value is -12.4% (inactive) and the cell number change is -12.3%.

As for `Cc1noc(C)c1COc1ccc(C(=O)N(C)CCOc2ccccc2)cc1`, the Potency is 8.2 µM (active) and the cell number change is -18.6%.

For `Cc1csc(NC(=O)c2ccc(Cn3nc(C)c(Br)c3C)o2)n1`, the Potency is 7.31 µM (active) and the cell number change is -7.94%.

As to `CC1=C(C(=O)OCc2ccccc2)C(c2cccc([N+](=O)[O-])c2)NC(=O)N1` (centres undefined), the “lipid storage change, negative = inhibition” value is 5.58% (inactive) and the cell number change was 10.6%.

With `CCn1ccnc1CN1CCC(n2nccc2NC(=O)CCc2ccccc2)CC1`, the “lipid storage change, negative = inhibition” value was -5.74% (inactive) and the cell number change was -1.05%.

Consider `Cc1ccc(NC(=O)COC(=O)c2ccc(C)c(S(=O)(=O)N3CCOCC3)c2)cc1`, for which the “lipid storage change, negative = inhibition” value is 1.82% (inactive) and the cell number change is 6.4%.

For `C[C@@H](O)C1NC(=O)[C@H](CCCCN)NC(=O)c2cc([N+](=O)[O-])cc(I)c2OCC[C@@H](C(N)=O)NC1=O` (some centres undefined), the “lipid storage change, negative = inhibition” value is 6.3% (inactive) and the cell number change was -6.85%.

As for `CCS(=O)(=O)N1CCCC(C(=O)NCCc2ccccc2)C1` (centres undefined), the Potency is 25.9 µM (active) and the cell number change is -14.3%.

With `COc1cccc(COC(=O)c2ccc3c(c2)NC(=O)C(C)S3)c1OC` (centres undefined), the Potency is 3.26 µM (active).

Consider `COCC(C)NC(=O)COc1ccc(Cl)cc1Cl` (centres undefined), for which the “lipid storage change, negative = inhibition” value is 8.5% (inactive) and the cell number change is 14.4%.

Turning to `COc1ccc(N2CCN(C(=S)Nc3ccc(C)cc3)CC2)cc1`, the “lipid storage change, negative = inhibition” value is 6.03% (inactive) and the cell number change was 11.6%.

Take `CN1C(=S)SC(C)(C)C1NO` (centres undefined): the compound was classed as inactive and the cell number change was 1.23%.

Turning to `COc1ccc(-c2csc3ncnc(N4CCN(S(=O)(=O)c5ccc(Cl)s5)CC4)c23)cc1`, the outcome was inactive.

For the compound `O=C(NC1CCSC1=O)c1ccc(Oc2cccc(C(F)(F)F)c2)nc1` (centres undefined), the “lipid storage change, negative = inhibition” value is -0.249% (inactive) and the cell number change is -7.23%.

Regarding `O=C(O)c1cc2[nH]c3c(c2cc1Cl)CCCC3`, the Potency is 4.11 µM (active) and the cell number change was -7.3%.

With `CCOc1ccc(C(C(=O)NCC2CCCO2)N(Cc2cccs2)C(=O)c2snc(C(N)=O)c2N)cc1` (centres undefined), the Potency was 1.64 µM (active) and the cell number change is 15%.

Turning to `CCN(CC)C(=O)c1[nH]cnc1C(=O)N[C@@H](CC(C)C)C(=O)OCc1ccccc1`, the “lipid storage change, negative = inhibition” value is -21.5% (inactive) and the cell number change turned out to be -10.8%.

On to `CCOC(=O)NC(=O)CSc1cc(C)c2cc(C)cc(C)c2n1`, for which the “lipid storage change, negative = inhibition” value is 4.15% (inactive) and the cell number change is -6.06%.

As to `COc1ccccc1NC(=O)N1CCCC1`, the “lipid storage change, negative = inhibition” value is 8.15% (inactive) and the cell number change was 1.33%.

`COc1ccc(NC(=O)COC(=O)[C@@H]2CCCN2C(=O)c2cccs2)c(OC)c1`: the outcome was inactive and the cell number change amounted to -0.232%.

On to `CC[N+]1=C(C)C(C)(C)c2cc(C)ccc21`, for which the Potency was 0.231 µM (active) and the cell number change was -16.1%.

As to `O=C(NCc1ccc2c(c1)OCO2)c1ccc(Br)s1`, the “lipid storage change, negative = inhibition” value is 18.6% (inactive) and the cell number change amounted to 15.1%.

For the compound `COc1cc(/C=C/C(=O)Nc2ccc3nc4n(c(=O)c3c2)CCCC4)cc(OC)c1OC`, the “lipid storage change, negative = inhibition” value is 0.128% (inactive) and the cell number change turned out to be -7.64%.

As for `O=C1NC(=O)N(Cc2ccccc2F)C1=O`, the “lipid storage change, negative = inhibition” value is 2.47% (inactive) and the cell number change was determined as 21.6%.

For the compound `C[C@H](NC(=O)c1nc[nH]c1C(=O)NCc1ccccc1)C(=O)OC(C)(C)C`, the “lipid storage change, negative = inhibition” value is -10.5% (inactive) and the cell number change is -10.1%.

Regarding `Cc1cccc(-n2ncc3c2CCCC3NC(=O)CCN2CCCCO2)c1C` (centres undefined), the call was inactive and the cell number change was -4.74%.

For the compound `Clc1ccc(-c2noc(CCCOc3ccccc3)n2)cc1`, the “lipid storage change, negative = inhibition” value was 16.5% (inactive) and the cell number change was -10.9%.

Take `O=C(c1ccccc1)N1CCN(C2CCCCC2)CC1`: the “lipid storage change, negative = inhibition” value was 2.03% (inactive) and the cell number change is 7.93%.

With `CCOc1ncccc1C(=O)NCc1ccccc1Cl`, the “lipid storage change, negative = inhibition” value was 25.4% (inactive).

Regarding `Oc1ccc(N=Nc2ccc3ccccc3c2)cc1`, the “lipid storage change, negative = inhibition” value is -12.4% (inactive) and the cell number change stood at -16.8%.

Turning to `O=C(COC(=O)c1cccc(S(=O)(=O)N2CCOCC2)c1)Nc1ccc(Cl)cn1`, the “lipid storage change, negative = inhibition” value is 23.1% (inactive) and the cell number change was -3.5%.

Consider `CC1CCC2(CC1)NC(=O)N(CC(=O)NC(=O)Nc1ccc3c(c1)OCCO3)C2=O` (centres undefined), for which the “lipid storage change, negative = inhibition” value was 2.79% (inactive) and the cell number change is 17.3%.

Consider `O=C(c1cc(C2CC2)nn1-c1ccccc1)N1CCN(S(=O)(=O)c2ccccc2)CC1`, for which the Potency was 16.4 µM (active) and the cell number change was -11.8%.

With `O=C(CSC1=NCCS1)N1CCN(c2ccc(Cl)cc2)CC1`, the “lipid storage change, negative = inhibition” value was -5.89% (inactive) and the cell number change is 1.49%.

On to `O=C(CN1C(=O)NC2(CCCCCCC2)C1=O)Nc1ccc(Cl)cc1`, for which the “lipid storage change, negative = inhibition” value is 26.3% (inactive) and the cell number change worked out at 27.1%.

Regarding `O=C(NCCc1ccncc1)Nc1ccc(F)cc1`, the “lipid storage change, negative = inhibition” value was -6.04% (inactive) and the cell number change came out at 5.19%.

Turning to `CN(NS(=O)(=O)c1ccc(F)cc1)c1ncc(C(F)(F)F)cc1Cl`, the “lipid storage change, negative = inhibition” value was 7.85% (inactive) and the cell number change was found to be -16.4%.

With `Cc1onc(-c2ccccc2)c1CNS(=O)(=O)c1cccc(Br)c1`, the “lipid storage change, negative = inhibition” value is 8.41% (inactive) and the cell number change stood at 12%.

As to `COc1cccc(-c2nc(CS(=O)(=O)CC(=O)NCc3ccccc3)c(C)o2)c1`, the compound was called inactive and the cell number change was determined as 1.69%.

Consider `CCOC(=O)C1CCN(C(=O)c2ccc(Oc3cc(Cl)cc(Cl)c3)o2)CC1`, for which the “lipid storage change, negative = inhibition” value was 4.49% (inactive) and the cell number change was 4.65%.

As to `O=C(CN1CCCCC1)Nc1cccc(Br)c1`, the Potency was 23.1 µM (active) and the cell number change amounted to -14.8%.

In the case of `CN1CCN(CC(=O)Nc2nc(-c3c[nH]c4ccccc34)cs2)CC1`, the “lipid storage change, negative = inhibition” value is 17.6% (inactive) and the cell number change stood at -11.4%.

In the case of `COC(=O)[C@H](CC(C)C)NC(=O)N1CCCCC1C` (some centres undefined), the “lipid storage change, negative = inhibition” value is -12.3% (inactive) and the cell number change was -11.4%.

For `Cc1cccn2c(CN(C)CC3Cc4ccccc4O3)c(C(=O)N3CCCCC3)nc12` (centres undefined), the “lipid storage change, negative = inhibition” value is 6.24% (inactive) and the cell number change is -1.06%.
